For 33 compounds, IC50 results are on record in PubChem BioAssay AID651561 (Sanford-Burnham Center for Chemical Genomics, 2012).

For orientation: IC50 means the concentration at which inhibition is half-maximal.

SMILES strings stand for the structures. Some of the results follow. The source made the active and inactive calls. Cut-off read from the data, not from the text of the source: active = IC50 below about 20 µM; inactive = the rest.

The experiment is described as follows: mitochondrial permeability transition pore inhibitors, dose response, biochemical, absorbance, uHTS hits (AID 651561). The settings on record: isolated mitochondria swelling.
As to `CN1CCC[C@@H]1CCO[C@](C)(c1ccccc1)c1ccc(Cl)cc1`, the IC50 was 8.66 µM (active).
Consider `O=C(c1ccc(Cl)cc1)c1ccc(OCC(O)CN2CCCCC2)cc1` (stereo not drawn), for which the IC50 was 17.4 µM (active).
Consider `CN(C)Cc1ccc(F)cc1Sc1cc(Cl)ccc1Cl`, for which the IC50 is 45 µM (inactive).
As to `O=C(COC(=O)c1ccccc1NC(=O)c1ccco1)Nc1ccc2c(c1)OC(F)(F)O2`, the IC50 was 23.5 µM (inactive).
For `NC(N)=N/N=C/c1ccc(Cl)c([N+](=O)[O-])c1`, the IC50 was 7.68 µM (active).
For `Brc1ccc(CSc2ccc(-c3ccco3)nn2)cc1` the value was > 100 µM (inactive); for `COc1ccc(/C=C(/CC(=O)Nc2ccc(C)cc2)c2nc3ccccc3s2)cc1`, 45.4 µM (inactive); for `COc1ccc2sc(N(CCCN(C)C)C(=O)c3ccc(S(=O)(=O)N(C)C4CCCCC4)cc3)nc2c1`, 7.47 µM (active).
For `CCCCCCCCCCCCN1C(=O)CSC1c1cccnc1` (stereo not drawn), the IC50 was 9.05 µM (active).
For `CCCCOC(=O)CNc1nnc(SCC(=O)OCC)[nH]c1=O` the value was > 100 µM (inactive); for `O=C(Nc1cccc(C(F)(F)F)c1)c1ccc(N2CCNCC2)c([N+](=O)[O-])c1`, 8.28 µM (active).
Take `Cc1ccc(-c2noc(CCC(=O)Nc3ccccc3N3CCN(C)CC3)n2)cc1`: the IC50 was 18.8 µM (active).
Turning to `CCOC(=O)c1c(NC(=O)CSc2cn(CC)c3ccccc23)sc2c1CCC2`, the IC50 is > 100 µM (inactive).
Take `CCCCOc1ccc(CSC(=N)N)cc1[N+](=O)[O-]`: the IC50 was 6.05 µM (active).
As to `Fc1ccc(N2N=C(c3cccs3)CC2c2ccco2)c(F)c1` (stereo not drawn), the IC50 was 51.9 µM (inactive).
For `COCCn1c(CN2CCC(Cc3ccccc3)CC2)nc2c1c(=O)n(C)c(=O)n2C` the value was 3.99 µM (active); for `CCCc1[nH]nc2c1C(c1c(C)nn(-c3ccccc3)c1Cl)C(C#N)=C(N)O2` (stereo not drawn), > 100 µM (inactive).
Regarding `CN(C)Cc1ccccc1C1(O)c2ccccc2CSc2ccccc21` (stereo not drawn), the IC50 is 13.4 µM (active).
On to `FC(F)(F)COc1nc(N2CCCCC2)nc(N2CCNCC2)n1`, for which the IC50 was 18.9 µM (active).
With `O=C(Nc1cccc(-c2cccc(Cl)c2)c1)C1CCN(C2CCC2)CC1`, the IC50 was 5.2 µM (active).
Regarding `Cc1cc(C)c(NC(=O)C[N+](C)(C)CC(O)COc2cccc3ccccc23)c(C)c1` (stereo not drawn), the IC50 was 3.67 µM (active).
For `Cc1ccc2c(c1)C1CN(C)CCC1N2S(=O)(=O)c1ccc(Oc2ccc([N+](=O)[O-])cc2)cc1` (stereo not drawn) the value was 17.5 µM (active).
The result for `CCCC[C@@H]1CN=C(N)N1CCc1cc(C(F)(F)F)cc(C(F)(F)F)c1` reads 6.67 µM (active).
The result for `CCCCc1nc(NCCN)c(C#N)c2c1CSC(C)(C)C2` reads 13.3 µM (active); that for `O=C(NC1CCN(Cc2ccccc2)CC1)c1cc(Br)c(Br)[nH]1`, > 100 µM (inactive).
As for `Clc1ccc(-c2cc(C3CCNCC3)[nH]n2)c(Cl)c1`, the IC50 is 11.7 µM (active).
`CCCC(C(=O)OCCN(CC)CC)(c1ccccc1)c1ccccc1`: the IC50 is 12.5 µM (active).
Take `NC[C@H](Cc1ccccc1)NCCc1cc(C(F)(F)F)cc(C(F)(F)F)c1`: the IC50 is 12 µM (active).
For `Cc1nn(Cc2ccccc2)c2c1C(c1ccccc1)C(C#N)=C(N)O2` (stereo not drawn) the value was 25.9 µM (inactive).
For `N=c1n(Cc2ccc(Cl)cc2)c2ccccc2n1CC(O)c1ccco1` (stereo not drawn) the value was 5.87 µM (active); for `CC1(C)CC(=O)c2sc(N)nc2C1`, > 100 µM (inactive); for `CCNCCC(=O)N1c2ccccc2Sc2ccc(NC(=O)OCC)cc21`, 32.7 µM (inactive).
As for `C[C@@H](CN1CCC[C@H]1CN1C(N)=NC[C@@H]1Cc1ccccc1)N1C[C@@H](Cc2ccccc2)N(CCCC2CCCC2)C1=N`, the IC50 is 3.54 µM (active).
